Screening data as filed in PubChem BioAssay.
Sampled rows, rich in hits. Any-hit rate of the full collection: about 19%.
TDP1 block = qHTS Assay for Inhibitors of Tyrosyl-DNA Phosphodiesterase (TDP1) | recombinant TDP1, AlphaScreen DNA substrate cleavage | Potency, µM (series often up to 130 µM), without a hit: top-dose activity change, negative = inhibition, usual class: inhibitors | 350,000 tested, 0.28% active | Tyrosyl-DNA phosphodiesterase 1 (Homo sapiens), Q9NUW8 | AID 485290, 2010; also: potency is read from the fitted curve at half-maximal effect; % is scaled to controls: 0 for no effect and ±100 for the full control effect; nearly all actives have a fitted effect of over 40% in size
Target sequence (Q9NUW8 whole entry, looked up): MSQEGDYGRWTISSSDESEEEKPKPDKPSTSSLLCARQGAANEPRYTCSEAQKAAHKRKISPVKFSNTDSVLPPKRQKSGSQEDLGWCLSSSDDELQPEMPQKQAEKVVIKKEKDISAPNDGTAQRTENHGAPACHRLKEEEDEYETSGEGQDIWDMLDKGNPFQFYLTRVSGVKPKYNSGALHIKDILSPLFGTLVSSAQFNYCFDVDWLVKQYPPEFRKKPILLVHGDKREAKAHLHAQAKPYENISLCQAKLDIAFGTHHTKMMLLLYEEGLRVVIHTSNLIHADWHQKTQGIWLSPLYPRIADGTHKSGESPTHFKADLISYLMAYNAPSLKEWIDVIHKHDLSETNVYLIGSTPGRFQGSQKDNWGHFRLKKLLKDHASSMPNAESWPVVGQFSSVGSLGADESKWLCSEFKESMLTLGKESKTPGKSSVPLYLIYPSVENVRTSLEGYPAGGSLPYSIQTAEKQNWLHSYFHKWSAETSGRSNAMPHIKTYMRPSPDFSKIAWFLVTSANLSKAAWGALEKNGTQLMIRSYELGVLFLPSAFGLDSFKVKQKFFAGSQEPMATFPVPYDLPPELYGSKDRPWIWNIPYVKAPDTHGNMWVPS
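Compounds were preincubated with Tdp1 (1 nM final) for 15 min at room temperature before substrate (15 nM final) started a 5 min reaction; beads (10 ug/ml final) were then added for 10 min before AlphaScreen detection.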
DT40 TDP1 no CPT = qHTS for Inhibitors of human tyrosyl-DNA phosphodiesterase 1 (TDP1): qHTS in cells in absence of CPT. DT40 Tdp1-/- hTDP1 cells, no CPT, ATP luminescence, 48 h. 420,000 tested, 15% active. Potency, µM (highest dose often 46.2 µM), for the others: at the top dose activity change, negative = growth inhibition, hits mostly inhibitors. AID 686978, 2013; also: potency is read from the fitted curve at half-maximal effect; % is scaled to controls: 0 for no effect and ±100 for the full control effect; nearly all actives have a fitted effect of over 55% in size
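Seeded 400 DT40-hTDP1 cells/well (vehicle DMSO, no 20 nM CPT); pinned compounds; ≥48 hr at 37 °C; CellTiter-Glo luminescence as viability measure.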
TGFb SMAD3 inh = qHTS for Inhibitors of TGF-b; HepG2 CAGA-GFP TGF-b/SMAD3 reporter, GFP fluorescence, 18 h; TGF-beta stimulated, 500 pg/mL final; 410,000 tested, 1.2% active; Potency, µM (doses to about 46.1 µM), for the others: at the highest dose activity, negative = inhibition, most hits filed as inhibitors; AID 588855, 2011; also: potency is read from the fitted curve at half-maximal effect; % is scaled to controls: 0 for no effect and ±100 for the full control effect; nearly all actives have a fitted effect of over 65% in size
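Inhibition of TGF-beta-driven CAGA-GFP reporter expression in HEPG2 cells is measured by cellular GFP fluorescence after 18 h stimulation with 500 pg/mL recombinant TGF-beta in 1% FBS medium at 37 degrees C.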
HepG2 viability = qHTS for Inhibitors of TGF-b: Cytotox Counterscreen; HepG2 CAGA-GFP viability, ATP luminescence, 18 h; 410,000 tested, 0.76% active; AID 588856, 2011; Potency, µM (top dose mostly 46.1 µM), inactives show at the highest dose activity change, negative = cytotoxicity, usual class: cytotoxic; also: potency is read from the fitted curve at half-maximal effect
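HepG2 CAGA-GFP cells (1000/well, DMEM with 1% FBS) received compound, then TGF-beta at 500 pg/mL final, and were incubated 18 hours at 37 degrees C. Viability was read by CellTiter-Glo luminescence. Media-only wells were set as complete cell-killing and DMSO as no toxicity.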
IL-1B inflam inh = qHTS for Inhibitors of Inflammasome Signaling: IL-1-beta AlphaLISA Primary Screen; THP-1 LPS/ATP IL-1B secretion, AlphaLISA, 16 h; stronger effect = lower value; activity change, % at 57.5 µM; 360,000 tested, 4.7% active; in the data active = activity change below about -50%; inconclusive = mostly about -30% to -49%; also: % is scaled to controls: 0 for no effect and ±100 for the full control effect
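THP-1 cells pretreated 1 hr with compounds (up to 57.5 uM final), then stimulated with LPS (250 ng/mL final) plus ATP (1.25 mM final); secreted IL-1B measured by AlphaLISA after 16 hr, decreased signal indicating inhibition.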
TDP1 cell CPT = qHTS for Inhibitors of human tyrosyl-DNA phosphodiesterase 1 (TDP1): qHTS in cells in presence of CPT; chicken DT40 Tdp1-/-;hTDP1 cells + 20 nM CPT, ATP luminescence, 48 h; Potency, µM (highest dose often 46.2 µM), without a hit: at the top dose activity change, negative = growth inhibition, actives largely listed as inhibitors; 420,000 tested, 12% active; AID 686979, 2013; also: potency is read from the fitted curve at half-maximal effect; % is scaled to controls: 0 for no effect and ±100 for the full control effect; nearly all actives have a fitted effect of over 55% in size
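Cell growth measured by CellTiter-Glo luminescence after a minimum 48 h, 37 C compound exposure with 20 nM CPT in Tdp1-knockout DT40 cells stably expressing hTDP1, seeded 400/well; qHTS titration format.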
* = called active by the depositor; i = inactive; ? = inconclusive; / = not tested or not shown; [ ] = remark or other dose. Unless noted, calls follow the shape of the dose curve; as a rule, active = well fitted curve in the direction sought with a large enough effect; inconclusive = small, poorly fitted or top-dose-only effect, or another doubt; inactive = no such curve, though single readings can be large; an effect the other way counts as inactive or inconclusive.

SMILES	TDP1 block	DT40 TDP1 no CPT	TGFb SMAD3 inh	HepG2 viability	IL-1B inflam inh	TDP1 cell CPT
O=C(c1cc(F)ccc1F)C1CCCN(Cc2cccc(Cl)c2)C1 (stereo not drawn)	/	?	-6%	5%	17	-19%
CCC(=C(c1ccc(O)cc1)c1ccc(OCCN(C)C)cc1)c1ccccc1	/	-23%	7%	-5%	5	-7%
C[C@]12CC[C@H]3[C@@H](CCC4=CC(=O)CC[C@@]43C)[C@@H]1CC[C@@H]2OC(=O)CCc1ccccc1	/	?	/	/	/	-13%[92.5 µM]
CC1=C2C(=O)C3C(CC=C4C[C@@H](O)CC[C@@]43C)[C@@H]2CC[C@]12O[C@@H]1C[C@H](C)CN[C@H]1C2C (stereo partly drawn)	6%	/	/	/	/	/
O=P1(Oc2ccccc2)CC=CC(COCc2ccccc2)O1 (stereo not drawn)	8%	/	-20%	7%	/	/
Cc1ccc(Cl)cc1N1CCN(C(=O)c2cn(CC(C)C)c(=O)c3c2c2ccccc2n3C)CC1	2%	4.6µM*	0%	1%	/	6.5µM*
COC(=O)C12OCC34C(CC5C(C)=C(O)C(=O)CC5(C)C3C(O)C1O)OC(=O)C(OC(=O)/C=C(\C)C(C)C)C24 (stereo not drawn)	/	0.058µM*	-22%	14%	-98*	0.041µM*
Cc1ccc2c(c1)C1CN(C)CCC1N2 (stereo not drawn)	/	?	/	/	/	6%
COCCCNC(=S)NCCCNc1nc2cc(C)cc(C)c2cc1C#N	6%	?	?	-29%	?	?
CC(C)c1c(CN(C)[C@@H](C)Cc2ccccc2)n(C)n(-c2ccccc2)c1=O	13%[21 µM]	/	/	/	/	/
CSc1cccc(CNC(=O)C2CCC(=O)N(Cc3cccc(C(F)(F)F)c3)C2)c1 (stereo not drawn)	0%	-6%	?	-10%	-11	?
CC1(C)Cc2c(c(N3CCOCC3)nc3sc4c(NCc5ccccc5)nnnc4c23)CS1	/	23µM*	19%	-12%	-21	16µM*
C[C@H]1CC[C@@H]2[C@@H](C)C(=O)O[C@H]3O[C@@]4(C)CC[C@H]1[C@@]32OO4	4%[56.1 µM]	/	/	/	/	/
COc1ccc(C(=O)NCCn2cc(SC(C)c3ccccc3)c3ccccc32)cc1OC (stereo not drawn)	5%	12µM*	?	-20%	/	16µM*
CC(Cc1ccccc1)N(C)CC1C(=O)C2CCC1C2 (stereo not drawn)	/	-23%	0%	-3%	-10	?
O=C(Nc1cccc(F)c1)N1CCC2(CC1)CCN(C(=O)Oc1ccccc1)CC2	/	23µM*	/	/	/	?
CC(C)CCCC(C)C1CCC2C3CC(O)[C@@]4(O)CC(O)CC[C@@]4(C)C3CC[C@@]12C (stereo partly drawn)	4%	18µM*	/	/	/	?
Nc1ccc([N+](=O)[O-])cc1[N+](=O)[O-]	17%	/	/	/	/	/
COC(=O)C1=C(c2ccc(OCc3ccccc3)c(F)c2)C[C@@H]2CC[C@H]1N2C	/	23µM*	6%	-29%	-25	?
COc1ccccc1/C=C1\C(=O)NC(=S)N(c2ccccc2)C1=O	/	20%	-4%	-1%	0	-1%
C=CCn1c(O)c(/C(C)=N/N2CCCCCC2)c(=O)[nH]c1=O	6%	?	12%	-3%	76	?
COc1ccc(CN2C(=O)NC(=O)/C(=C/c3ccc([N+](=O)[O-])s3)C2=O)cc1	5%	4.6µM*	?	-24%	10	10µM*
CCOc1ccc(-c2cc(C)[n+](CCO)c(-c3ccc(OCC)cc3)c2)cc1	5%	0.65µM*	-9%	-23%	-75*	1.5µM*
C[C@H]1CNC(=O)c2c(C(=O)N3CCN(C(=O)OC(C)(C)C)CC3)ncn21	/	?	1%	-8%	-27	26µM*
COC(=O)C1=C(c2cc3ccccc3s2)C[C@@H]2CC[C@H]1N2C(=O)N1CCCC1	/	/	?	-23%	0	4.6µM*
SMILES	TDP1 block	DT40 TDP1 no CPT	TGFb SMAD3 inh	HepG2 viability	IL-1B inflam inh	TDP1 cell CPT
C=CC(=O)OCC(CC)CCCC (stereo not drawn)	3%	/	/	/	/	/
CN1C(=O)CCS(=O)(=O)C1c1ccc(Cl)cc1 (stereo not drawn)	10%[56.1 µM]	0%	/	/	/	9%
CCOC(=O)[C@]12Cc3cc(OC)ccc3[C@H]1N(Cc1ccccc1)C(=O)c1ccccc12	/	11µM*	?	-13%	-23	?
C[C@@H]1CN([C@@H](C)CO)C(=O)c2c(c3ccccc3n2C)-c2ccccc2CO[C@H]1CN(C)S(=O)(=O)c1ccc(C(F)(F)F)cc1	/	-16%	?	-41%	14	-26%
COC(=O)C1=C(c2c(C)noc2C)C[C@@H]2CC[C@H]1N2C(=O)NCCNC(C)=O	1%	-12%	14%	-5%	7	-3%
C=C1C2CCC3[C@@](CC[C@@H]4C(C(=O)O)CC(OC5OC(CO)C(OS(=O)(=O)O)C(OS(=O)(=O)O)C5OC(=O)CC(C)C)C[C@]34C)(C2)C1O (stereo partly drawn)	-4%	-4%	/	/	/	-15%
CN1C(=O)CC(=O)N(c2ccccc2)c2cc(Cl)ccc21	/	-12%	/	/	/	-18%
CNc1ccc2oc(C[C@H]3O[C@]4(CC[C@H]3C)O[C@H]([C@H](C)C(=O)c3ccc[nH]3)[C@H](C)C[C@H]4C)nc2c1C(=O)O	26%[56.1 µM]	1.1µM*	/	/	/	1.5µM*
CCn1c(CN2CCN(C)CC2)nc2ccccc21	3%	-2%	-5%	-36%	/	-2%
Cc1ccc2c(c1)cc(C(=O)Nc1ccccc1C)n2C	2%	1.2µM*	/	-4%	/	?
O=C(CC1CCCCC1)c1c(O)c2ccccc2oc1=O	5%	?	-38%	-33%	16	18µM*
CCc1nc2ccc(C(=O)NCCN3CCNC3=O)cn2c1N(CC)Cc1cccc(Br)c1	/	?	3%	-22%	-4	?
